Laboratory results: PubChem BioAssay AID1508622 (National Center for Advancing Translational Sciences (NCATS), 2021)
Activity calls are given as the source filed them. Where a call stands in place of a potency, no number is given. Calls come from the whole dose curve; as a rule, active = well fitted activation curve with a large enough effect; inconclusive = small, poorly fitted or top-dose-only effect; inactive = no such curve, though single readings can be large or run the other way.

Assay: Confirmatory qHTS for Identification of Small Molecule Activators of Huntingtin-Antisense Promoter Activity
Procedure, shortened: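 Plated reporter HEK293 cells (24 h) received library compounds at up to 57.5 uM final or 50 uM PTC124, incubated 24 h at 37C; firefly luciferase luminescence was then recorded with Dual-Glo reagent.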
Potency is the fitted concentration of half-maximal effect.

SMILES | Potency
CCOC(=O)C1CCN(S(=O)(=O)c2ccc(N3CCCCS3(=O)=O)cc2)CC1 | inactive
CCCCN(C)S(=O)(=O)c1cc(-c2cc(C)no2)ccc1C | inactive
CCc1ccc(NS(=O)(=O)c2c(C)nc3sc(CC)nn3c2=O)cc1 | inactive
O=c1c(-c2ccc(O)cc2)coc2cc(O)ccc12 | 8.49 µM (active)
COc1cc(OC)cc(C(=O)Oc2c(Sc3ccccc3)c(C)nn2C(C)(C)C)c1 | inactive
Cn1cnc(S(=O)(=O)N2CCC(C(=O)Nc3ccc(OC(F)(F)F)cc3)CC2)c1 | inactive
COc1cc(Cn2c(=O)oc3ccc(C)cc32)ccc1OCCC(C)C | inactive
CCN(Cc1ccccc1)S(=O)(=O)c1ccc(N2CCCCS2(=O)=O)cc1 | inactive
O=C(CSc1ccc(-c2ccccn2)nn1)Nc1ccc(F)c(F)c1 | inactive
CCC(=O)N1CCCc2cc(S(=O)(=O)N3CCC(C(=O)Nc4ccccc4CC)CC3)ccc21 | inactive
COc1ccc(NC(=O)C(=O)c2cc(C)n(-c3ccc(C)cc3)c2C)cc1Cl | inactive
CC1Cc2cc(S(=O)(=O)NCc3ccccc3)ccc2N1C(=O)C1CCC1 (stereo not drawn) | inactive
Cc1cccc(OCC(=O)Nc2ccc3c(c2)N(C)C(=O)c2ccccc2S3)c1 | inactive
COc1ccccc1C(=O)NCCSc1c(C)[nH]c2ccccc12 | inactive
CCCOc1ccccc1C(=O)N1CCC(c2nc3ccccc3s2)CC1 | inactive
COc1cc(CN2CCc3nc(N4CCN(c5ccccc5F)CC4)ncc3C2)ccc1OC(C)C | inactive
O=C(Nc1cccc(Cl)c1)c1ccc(F)c(S(=O)(=O)N2CCC3(CC2)OCCO3)c1 | inactive
COc1ccc(NC(=O)c2cc(S(=O)(=O)NCCC3=CCCCC3)ccc2F)cc1 | inactive
CC(C)c1ccc(NC(=O)c2ccc(F)c(S(=O)(=O)N3CCc4ccccc4C3)c2)cc1 | inactive
Cc1cccc(-c2nc(SCC(=O)Nc3ccc4c(c3)OCO4)c(-c3ccccc3)[nH]2)c1 | inactive
CCOc1ccc(NC(=O)c2c(Nc3ccccc3C)sc(C(=O)c3ccc(Cl)cc3)c2N)cc1 | inactive
Cc1cccc(CSc2cn(CC(=O)N3CCOCC3)c3ccccc23)c1 | 3.01 µM (active)
O=C(NCc1ccccc1)C(=O)NCC(c1ccco1)S(=O)(=O)c1ccc(Cl)cc1 (stereo not drawn) | inactive
CCOC(=O)c1oc2c(c1C)-c1nn(Cc3ccc(Cl)cc3)cc1CC2 | inactive

SMILES | Potency
Cc1nc(N2CCCC2)ncc1C(=O)Nc1ccc(OC(F)(F)F)cc1 | inactive
Cc1cc(SCC(=O)Nc2nsc(-c3ccc(C(C)(C)C)cc3)n2)nc2ccccc12 | 2.69 µM (active)
COc1ccc(N2CCN(C(CNC(=O)C(=O)NCCc3ccccc3)c3cccnc3)CC2)cc1 (stereo not drawn) | inactive
Cc1ccc(-n2ccnc(NCCc3ccc(S(N)(=O)=O)cc3)c2=O)c(C)c1 | inactive
O=C(NC1CCCCC1)c1ccc(CSc2nc3cccnc3n2Cc2cccc(F)c2)cc1 | inactive
Cc1ccc(S(=O)(=O)C(CNC(=O)C(=O)NCCc2ccc(F)cc2)c2cccs2)cc1 (stereo not drawn) | inactive
COc1cccc(C(=O)Nc2nc(-c3nnn(-c4cccc(Cl)c4C)c3C)ns2)c1 | inactive
Cc1ccc(Cl)cc1N1CCN(C(=O)C2CCN(S(=O)(=O)c3ccc4c(c3)oc(=O)n4C)CC2)CC1 | inactive
COc1ccc(-c2ccc3ncc4c(c3c2)n(-c2ccc(N3CCNCC3)c(C(F)(F)F)c2)c(=O)n4C)cn1 | inactive
Cc1ccccc1OCC(=O)Nc1ccccc1C(=O)OCc1cc(=O)n2c(C)csc2n1 | inactive
CCN(CC)S(=O)(=O)c1ccc2c(c1)N(CC(=O)N1CCN(c3cccc(C(F)(F)F)c3)CC1)C(=O)CO2 | inactive
Cc1ccc(NC(=O)c2c(Nc3ccccc3C)sc(C(=O)c3ccccc3)c2N)cc1 | inactive
CCOC(=O)C1=C(CN2CCN(c3ccccc3F)CC2)NC(=O)NC1c1ccc(OC)cc1 (stereo not drawn) | inactive
COc1cccc(NC(=O)CN2CCCN(S(=O)(=O)c3ccc(Br)cc3)CC2)c1 | inactive
Cc1cc(-c2ccc(S(=O)(=O)Nc3cccc(C)c3C)s2)on1 | inactive
COc1ccc(C(=O)Nc2ccc(-c3cc4ccccc4oc3=O)c(C)c2)cc1Br | inactive
COc1ccc(S(=O)(=O)N(CCc2ccccc2)CC(=O)Nc2cc(C)cc(C)c2)cc1OC | inactive
Cn1cnc(=N)c2[nH]cnc21 | inactive
CCOc1ccc(C(=O)Nc2ccc(-n3nncc3-c3ccc(OC)cc3)cc2)cc1 | inactive
O=C(NCC(c1ccccc1)c1ccccc1)c1nn(-c2ccccc2F)nc1CO | inactive
CCc1ccc(NC(=O)C2CCCN(S(=O)(=O)c3cccc4nsnc34)C2)cc1 (stereo not drawn) | inactive
Cc1nnc(N2CCC(C(=O)NCCc3ccccc3Cl)CC2)c2nn(-c3ccccc3)c(C)c12 | inactive
CCOC(=O)c1cc2c(=O)n3ccccc3nc2n(Cc2ccco2)c1=NC(=O)c1cc(C)cc(C)c1 | inactive
CCOc1ccc(CNC(=O)c2ccc3nc(Cc4ccc(OC)cc4)oc3c2)cc1OC | inactive

SMILES | Potency
COc1ccc(C(=O)Nc2ccc(S(=O)(=O)N(Cc3ccccc3)c3ccccc3)cc2)cc1 | inactive
COc1ccc(-c2nc3sc(CCNS(=O)(=O)c4ccc(F)c(C)c4)c(C)n3n2)cc1 | inactive
CCOc1ccc(NC(=O)CN(c2ccc(Cl)cc2C)S(=O)(=O)c2ccccc2)cc1 | inactive
Cc1ccc(NC(=O)c2ccc(C)c(S(=O)(=O)N3CCCCCC3)c2)cc1 | inactive
COc1ccccc1CNC(=O)c1oc2ccc(S(=O)(=O)N3CCCCC3)cc2c1C | inactive
CCOC(=O)c1ccc(Nc2nc3nonc3nc2Nc2cccc(C)c2C)cc1 | inactive
Cc1ccc(-c2c(C)n3c4c(=O)n(C)c(=O)n(C)c4nc3n2CCO)cc1 | inactive
Cc1ccc(NC(=O)c2ccc(F)c(S(=O)(=O)NCCc3ccccc3)c2)cc1F | inactive
COc1ccc2sc(N(Cc3cccnc3)C(=O)c3ccco3)nc2c1 | inactive
CCOc1ccccc1CNC(=O)c1ccc(NC(=O)N2CCSc3ncccc32)cc1 | inactive
COc1cc(NC(=O)NC(C)c2c(-n3cccc3)sc3c2CCCC3)cc(OC)c1OC (stereo not drawn) | inactive
Cc1ccc2onc(CC(=O)N3CCN(c4cc(Cl)ccc4C)CC3)c2c1 | inactive
CC(=O)N1CCc2c(sc(NC(=O)CSc3ccccc3)c2-c2nc3ccccc3s2)C1 | inactive
CCOc1ccc(-n2ccnc2SCC(=O)Nc2cc(C)ccc2C)cc1 | inactive
CCN1C(=O)c2ccccc2Sc2ccc(NC(=O)c3ccc(C)c(F)c3)cc21 | inactive
COc1cc(CN(C(=O)COc2ccc(C)cc2)c2ccccn2)cc(OC)c1OC | inactive
CCNc1nc2c(c(=O)n(C)c(=O)n2C)n1Cc1ccc(F)cc1 | inactive
COc1cccc(NC(=O)c2oc3ccc(S(=O)(=O)N4CCCCCC4)cc3c2C)c1 | inactive
Cc1ccc(Nc2cc(C)nc(-n3nc(C)cc3C)n2)cc1 | inactive
CC(C)c1ccc(NC(=O)C2CCN(c3nc(-c4ccc(C(C)C)cc4)no3)CC2)cc1 | inactive
Cc1cccc(CCNC(=O)c2c[nH]c3ccc(S(=O)(=O)Nc4ccccc4F)cc3c2=O)c1 | inactive
COc1cc2nc(N3CCCN(C)CC3)nc(NC3CCN(Cc4ccccc4)CC3)c2cc1OC | inactive
O=C(Nc1nnc(S(=O)(=O)N2CCc3ccccc32)s1)c1cccc(Cl)c1 | inactive
CCCCOc1ccc(C(=O)Nc2ccc3c(c2)CCCN3C(=O)c2cccs2)cc1 | inactive

SMILES | Potency
COc1ccc(C(=O)NCCSc2c(C)[nH]c3ccccc23)cc1 | inactive
Cc1ccc(C)c(NC(=O)CSc2nnc(-c3cc4occc4n3C)n2-c2ccccc2C)c1 | inactive
O=C(NCC(c1cccnc1)N1CCN(Cc2ccccc2)CC1)C(=O)Nc1ccc(Cl)cc1 (stereo not drawn) | inactive
COc1cccc(-c2cn3c(n2)sc2cc(C(=O)NCc4cccs4)ccc23)c1 | 8.49 µM (active)
CC(=O)c1ccc(N2CCN(c3ncnc4onc(C)c34)CC2)cc1 | inactive
O=C(CN(c1cccc(C(F)(F)F)c1)S(=O)(=O)c1ccccc1)Nc1cccc(Cl)c1 | inactive
COC(=O)C1=C(C)NC(C)=C(C(=O)OCC(C)=O)C1c1ccccc1[N+](=O)[O-] (stereo not drawn) | inactive
CCOc1ccc(CNC(=O)c2ccc(Sc3ccc(Cl)cc3)c(NC(C)=O)c2)cc1OC | inactive
COc1cc(C(=O)NCCSc2c(-c3ccccc3)[nH]c3ccccc23)cc(OC)c1OC | inactive
COc1cc(NC(=O)c2cc3c(s2)-c2ccccc2OC3)cc(OC)c1OC | inactive
CC(C)C[C@@H](C=O)NC(=O)[C@H](CC(C)C)NC(=O)[C@H](CC(C)C)NC(=O)OCc1ccccc1 | inactive
CCn1c(=O)n(CC)c2cc(N3CCCCC3)c(NC(=O)Nc3cc(Cl)ccc3OC)cc21 | inactive
Cc1ccc(Cl)cc1N1CCN(C(=O)c2cccn2-c2nnc(N3CCCCC3)s2)CC1 | inactive
Cc1cccc(N2CCN(C(=O)c3ccc4c(c3)N(Cc3cccc(Cl)c3)C(=O)c3ccccc3S4=O)CC2C)c1 (stereo not drawn) | inactive
COc1ccccc1N1CCN(S(=O)(=O)c2ccc(F)c(C(=O)Nc3ccc(Cl)cc3C(F)(F)F)c2)CC1 | inactive
COc1ccc(C(=O)CN2CCN(S(=O)(=O)c3ccc(C(C)C)cc3)CC2)cc1 | inactive
CCS(=O)(=O)c1oc(-c2ccc(F)cc2)nc1S(=O)(=O)c1ccc(Br)cc1 | inactive
Cc1ccc(NC(=O)Cn2cc(S(=O)(=O)Cc3ccccc3)c3ccccc32)cc1C | inactive
COc1ccc(S(=O)(=O)c2cc3cc(C(C)(C)C)cc(O)c3oc2=O)cc1 | inactive
Cc1ccc(CNC(=O)c2c(Nc3c(C)cccc3C)sc(C(=O)c3ccccc3)c2N)cc1 | inactive
CN(C)Cc1c(C(=O)NCCOc2ccc(C(=O)NO)cc2)oc2ccccc12 | 7.57 µM (active)
